Source: PubChem BioAssay (NCI)
About 83,000 compounds went through this panel and 20% of them were active in at least one assay; those are over-represented in the sample as a whole.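 96-well plates, one dose, 48 hours. Percent growth reported; active if below 10.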 A number with no mark means an inactive call. The source made the active and inactive calls.

These compounds were tested on OVCAR-3 ovarian (assay: NCI-60 one-dose screen, 48 h (100 = growth as untreated, 0 = no growth, -100 = all killed)). Settings: 10 µM unless noted.

SMILES	growth
COc1ccc(C(=O)/C(=N/Nc2ccccc2)c2ccc(OC)cc2)cc1	103%
Cn1c(=O)c2[nH]c(CC(=O)O)nc2n(C)c1=O	108%
C=CC1=NC(C)(C)CC(C)O1 (stereo unspecified)	113%
Cc1cc(Cl)cc(Cc2cc(Cl)cc(C)c2O)c1O	-2.69% (active)
Cc1onc(-c2ccccc2Cl)c1C(=O)Cl	127%
Nc1cc(N)ncn1	112%
ClCC(Cl)C1CCC(Cl)C(Cl)C1 (stereo unspecified)	114%
O=[N+]([O-])c1ccc(-c2nc(N(CCO)CCO)c3ccccc3n2)o1	-34.3% (active)
C=CCC(OC(C)=O)c1ccc(OC)c(OC)c1 (stereo unspecified)	111%
C/C(Cc1ccccc1)=N\O	105%
O=C(NCc1ccccc1)c1cccc([N+](=O)[O-])c1	106%
OCc1cccnc1	114%
CC(C)c1ncc([N+](=O)[O-])n1C	125%
Oc1ccc(CCC2CCNc3ccccc32)cc1 (stereo unspecified)	84.1%
CCOC(=O)C(CCC#N)(CCC#N)C(=O)OCC	102%
CCOC(=O)C(COS(C)(=O)=O)(COS(C)(=O)=O)C(=O)OCC	106%
CC(C)C(C)(C)C(=O)C(C)(C)C(C)(C)C	80.3%

SMILES	growth
CC(=O)O[C@H]1CC[C@]2(C)C3=C(C(=O)C[C@H]2C1(C)C)[C@]1(C)CC[C@H]([C@H](C)CCC(=O)O)[C@@]1(C)CC3=O	102%
CC(=O)OCC1CCC(COC(C)=O)CC1 (stereo unspecified)	102%
CC(=O)NNC(=S)N/C=C/c1c(C)ccc([N+](=O)[O-])c1[N+](=O)[O-]	103%
CCOC(=O)c1c[nH][nH]c1=O	112%
O=S(Cc1ccccc1)/C(=C/NC(=S)Nc1ccccc1)c1ccccc1 (stereo unspecified)	105%
CCOc1ccc(NC(=S)N2CCC(CCCC3CCN(C(=S)Nc4ccc(OCC)cc4)CC3)CC2)cc1	79.3%
COc1ccc(C)cc1NC(=O)SC(C)C	116% [100 µM]
Nc1ncnc(Nc2ccc(C(F)(F)F)cc2)n1	113%
Cc1c(Cl)cccc1N=C=S	102%
O=C(OC1CCCC1)c1ccccc1Cl	112%
BrCc1cccc(C[P+](c2ccccc2)(c2ccccc2)c2ccccc2)c1	14.2%
Cc1c(-c2ccc(C3CCCCC3)cc2)nc2ccc(F)cc2c1C(=O)O	41%
CC(=O)NC(CCc1ccc(Cl)c(Cl)c1)c1cccc(O)c(=O)c1 (stereo unspecified)	20.1%
COc1cccc(C(=O)NNC(=O)c2cccc3ccccc23)c1	121%
O=C(CCl)Nc1ccccc1SCc1cc(Cl)cc2c1OCOC2	26.1%
CCN(CC)c1ccc2nc3ccc(N=Nc4ccc(N(C)C)cc4)cc3[n+](-c3ccccc3)c2c1	-30.6% (active)

What follows are compounds tested on HS 578T breast in the same assay as above. Settings: 10 µM unless noted.

SMILES	growth
COc1ccc(C(=O)/C(=N/Nc2ccccc2)c2ccc(OC)cc2)cc1	102%
Cn1c(=O)c2[nH]c(CC(=O)O)nc2n(C)c1=O	107%
C=CC1=NC(C)(C)CC(C)O1 (stereo unspecified)	107%
O=C(Nc1ccccc1)c1ccco1	103%
CCOC(=O)CNC	121%
Cc1cc(Cl)cc(Cc2cc(Cl)cc(C)c2O)c1O	4.77% (active)
CC12CCC3c4ccc(O)cc4CCC3C1CCC2=O (stereo unspecified)	104%
Cc1onc(-c2ccccc2Cl)c1C(=O)Cl	102%
Nc1cc(N)ncn1	96.2%
ClCC(Cl)C1CCC(Cl)C(Cl)C1 (stereo unspecified)	103%
O=[N+]([O-])c1ccc(-c2nc(N(CCO)CCO)c3ccccc3n2)o1	-41.8% (active)
O=C(NCc1ccccc1)c1cccc([N+](=O)[O-])c1	91.2%
OCc1cccnc1	97.2%
Cc1onc(-c2c(F)cccc2Cl)c1-c1ncc(-c2ccc(Br)cc2)o1	66.6%
CC(C)c1ncc([N+](=O)[O-])n1C	80.1%
Oc1ccc(CCC2CCNc3ccccc32)cc1 (stereo unspecified)	91.8%
CCOC(=O)C(CCC#N)(CCC#N)C(=O)OCC	95.2%

SMILES	growth
CCOC(=O)C(COS(C)(=O)=O)(COS(C)(=O)=O)C(=O)OCC	104%
CC(C)C(C)(C)C(=O)C(C)(C)C(C)(C)C	93.9%
CC(=O)O[C@H]1CC[C@]2(C)C3=C(C(=O)C[C@H]2C1(C)C)[C@]1(C)CC[C@H]([C@H](C)CCC(=O)O)[C@@]1(C)CC3=O	119%
CC(=O)OCC1CCC(COC(C)=O)CC1 (stereo unspecified)	106%
CC(=O)NNC(=S)N/C=C/c1c(C)ccc([N+](=O)[O-])c1[N+](=O)[O-]	108%
CCOC(=O)c1c[nH][nH]c1=O	119%
O=S(Cc1ccccc1)/C(=C/NC(=S)Nc1ccccc1)c1ccccc1 (stereo unspecified)	114%
CCOc1ccc(NC(=S)N2CCC(CCCC3CCN(C(=S)Nc4ccc(OCC)cc4)CC3)CC2)cc1	85.3%
COc1ccc(C)cc1NC(=O)SC(C)C	102% [100 µM]
Nc1ncnc(Nc2ccc(C(F)(F)F)cc2)n1	108%
Cc1c(Cl)cccc1N=C=S	109%
O=C(OC1CCCC1)c1ccccc1Cl	91.7%
Cc1c(-c2ccc(C3CCCCC3)cc2)nc2ccc(F)cc2c1C(=O)O	75.3%
CC(=O)NC(CCc1ccc(Cl)c(Cl)c1)c1cccc(O)c(=O)c1 (stereo unspecified)	54.1%
COc1cccc(C(=O)NNC(=O)c2cccc3ccccc23)c1	114%
O=C(CCl)Nc1ccccc1SCc1cc(Cl)cc2c1OCOC2	102%
